Test results taken from PubChem BioAssay (NCATS).
Results filed as inconclusive are left out. Entries that show only a call come without a potency. Activity calls are given as the source filed them. Unless noted, calls follow the shape of the full dose curve.

Key:
[1] = qHTS assay for small molecule agonists of retinoid X receptor alpha signaling (AID 588544); settings: HEK293T RXRa-UAS-bla, beta-lactamase reporter, 18 h; 530 nm emission
[2] = biological target: Retinoic acid receptor RXR-alpha (Homo sapiens) (UniProt P19793); test: as above; settings: HEK293T RXRa-UAS-bla, beta-lactamase reporter, 18 h; series mostly up to 76.7 µM
[3] = biological target: Thyroid hormone receptor beta (Homo sapiens) (UniProt P10828); test: qHTS assay for small molecule agonists of thyroid hormone receptor beta signaling (AID 588545); settings: TR-UAS-bla GripTite HEK 293, beta-lactamase ratio, agonist mode, 18 h, percent of T3 response, DMSO as zero; series mostly up to 76.7 µM
Summary of the method: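 TR-UAS-bla-GripTite HEK 293 cells in medium with 2% charcoal/dextran FBS, 0.1 mM NEAA and 1 mM sodium pyruvate were treated with titrated compounds for 18 hrs at 37 C. Beta-lactamase reporter was read with CCF4 dye (ex 405, em 460/530 nm); EC50 from Hill fits.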

[4] = qHTS assay for small molecule antagonists of retinoid X receptor alpha signaling (AID 588546; active = well fitted inhibition curve with a large enough effect in the signal ratio, with a control signal flat, not every such curve was filed as active; the % refers to the signal ratio;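 also: cells stimulated with 9-cis-retinoic acid as agonist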); settings: HEK293T RXRa-UAS-bla, beta-lactamase ratio, antagonist mode; measured here: W530 green channel, cytotoxicity proxy
Summary of the method: (§1)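 Beta-lactamase reporter inhibition, read as CCF4 fluorescence ratio (ex 405, em 460/530 nm) after 2 h at RT. HEK293T UAS-bla cells, 2500/well, were stimulated with 9-cis-RA at 500 or 100 nM final alongside test compound for 18 h at 37 C.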

[5] = biological target: Retinoic acid receptor RXR-alpha (Homo sapiens) (UniProt P19793); test: as above; settings: HEK293T RXRa-UAS-bla, beta-lactamase ratio, antagonist mode
Summary of the method: as §1

[6] = biological target: Thyroid hormone receptor beta (Homo sapiens) (UniProt P10828); test: qHTS assay for small molecule antagonists of thyroid hormone receptor beta signaling (AID 588547; active = well fitted inhibition curve with a large enough effect in the signal ratio, with a control signal flat, not every such curve was filed as active; the % refers to the signal ratio;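 also: cells stimulated with 0.4 nM T3 agonist during compound exposure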); settings: TR-UAS-bla HEK293, beta-lactamase ratio, antagonist mode, 18 h
Summary of the method: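 Inhibition of T3-driven (0.4nM final) beta-lactamase reporter activity was measured over 0.59 nM to 92 uM compound after 18 h at 37 C. The cells were GripTite HEK293 TR-UAS-bla in charcoal/dextran-stripped serum, with CCF4 ratio read-out and IC50 from Hill fits.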

[7] = biological target: Voltage-gated inwardly rectifying potassium channel KCNH2 (Homo sapiens) (UniProt Q12809); test: qHTS Assay for Small Molecule Inhibitors of the Human hERG Channel Activity (AID 588834; active = well fitted curve in the direction sought with a large enough effect; an effect the other way counts as inactive or inconclusive;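 also: top concentration of the series differs between compounds; lower thallium flux fluorescence means stronger hERG block; nearly all actives have a fitted effect of over 50% in size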); settings: U2OS BacMam hERG, FluxOR thallium flux fluorescence; series mostly up to 92.2 µM
Summary of the method: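 Blockade is seen as reduced FluxOR thallium-flux fluorescence in U2OS cells expressing hERG from a BacMam construct, in Opti-MEM with 2% FCS. Concentration-response data fitted to the Hill equation for AC50.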

[8] = qHTS assay for small molecule activators of the nuclear factor-kappa B (NF-kB) signaling pathway (AID 651749; active = well fitted activation curve with a large enough effect in the signal ratio; the % refers to the signal ratio); settings: NF-kB-bla ME-180 cells, beta-lactamase FRET ratio, 16 h; stronger effect = higher value
Summary of the method: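 Stably transfected ME-180 line; NF-kB response element upstream of beta-lactamase. Treatment: compound or DMSO, 16 hr. Detection: fluorescent FRET substrate.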

[9] = qHTS assay for small molecule disruptors of the mitochondrial membrane potential - 1 hr assay (AID 651754); settings: series mostly up to 92.2 µM; also: nearly all actives have a fitted effect of over 35% in size
Summary of the method: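 Steps: seed HepG2 cells and let attach overnight; pin-transfer compound or vehicle; incubate 1 hr at 37C; add Mito-MPS dye for 30 min; read two-channel fluorescence for monomer and aggregate forms.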

[10] = qHTS assay for small molecule disruptors of the mitochondrial membrane potential - 5 hr assay (AID 651755); settings: JC-1-type ratio dye; series mostly up to 92.2 µM; also: nearly all actives have a fitted effect of over 40% in size
Summary of the method: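 HepG2, 2,000 cells/well, overnight attach; cpd or DMSO 5 hr, 37C/5% CO2; Mito-MPS 30 min 37C; fluor 490/535 + 540/590 nm.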

[11] = biological target: Tumor necrosis factor (Homo sapiens) (UniProt P01375); test: qHTS assay to identify small molecules that stimulate Tumor Necrosis Factor-alpha (TNF-alpha) secretion (AID 651757; active = well fitted curve in the direction sought with a large enough effect in the signal ratio; the % refers to the signal ratio); settings: Human cells, HTRF 665/615 ratio; series mostly up to 92.2 µM
Summary of the method: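 Secreted TNF-alpha from compound-treated THP-1 cells (17 hrs, 37 C) was quantified with a homogeneous time-resolved fluorescence antibody assay.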

[12] = qHTS assay to identify small molecules that stimulate interleukin-8 (IL-8) secretion (AID 651758; active = well fitted activation curve with a large enough effect in the signal ratio; the % refers to the signal ratio); settings: HTRF ratio (665/615); series mostly up to 92.2 µM
Summary of the method: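 Secreted IL-8 measured by TR-FRET sandwich (cryptate and XL665 antibodies) from THP-1 cells exposed to compound overnight (16 hrs, 37 C).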

[13] = qHTS assay for environmental chemicals that activate the Aryl hydrocarbon Receptor (AhR) signaling pathway (AID 651777; active = well fitted curve in the direction sought with a large enough effect; an effect the other way counts as inactive or inconclusive; also: nearly all actives have a fitted effect of over 15% in size); settings: 1A2-DRE human hepatoma cells, luciferase, 24 h; activation: stronger effect = higher value
Summary of the method: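 1A2-DRE human hepatoma reporter line; 1,200 cells/well; cmpd or DMSO 24 h, 37 C/5% CO2; One-Glo 30 min RT; luciferase lum.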

[14] = biological target: Peroxisome proliferator-activated receptor alpha (Homo sapiens) (UniProt Q07869); test: qHTS assay for small molecule agonists of the peroxisome proliferator-activated receptor alpha (PPARalpha) signaling pathway (AID 651778; active = well fitted curve in the direction sought with a large enough effect; an effect the other way counts as inactive or inconclusive); settings: PathHunter PPARalpha complementation, chemiluminescence, 6 h; stronger effect = higher value
Summary of the method: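 Chemiluminescence from complemented enzyme reported PPARalpha activation in cells after 6 hr of compound treatment at 37 C. The detection reagent was incubated for 60 min at room temperature, and compounds were scored as agonists.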

[15] = biological target: Nuclear receptor ROR-gamma (Homo sapiens) (UniProt P51449); test: qHTS assay for small molecule antagonists of the retinoid-related orphan receptor gamma (ROR-gamma) signaling pathway (AID 651802; active = well fitted curve in the direction sought with a large enough effect; an effect the other way counts as inactive or inconclusive;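 also: CHO cells with doxycycline-induced ROR-gamma expression; nearly all actives have a fitted effect of over 60% in size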); settings: ROR-gamma antagonist cell reporter assay; series mostly up to 92.2 µM
Summary of the method: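 Antagonism is scored as a fall in luminescence from a RORE-luciferase reporter in CHO cells expressing ROR under a TET-inducible promoter, measured 16hr after doxycycline induction in the presence of compound.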

[16] = qHTS assay for small molecule agonists of the antioxidant response element (ARE) signaling pathway measured by Nrf2-dependant transcriptional activity (AID 720636; active = well fitted curve in the direction sought with a large enough effect in the repeat runs; an effect the other way counts as inactive or inconclusive;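 also: HepG2 cells with an ARE-driven luciferase reporter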); settings: ARE-luc HepG2, Nrf2 luciferase reporter, 16 h; series mostly up to 92.4 µM
Summary of the method: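 Cells: ARE-luc HepG2 with Nrf2-responsive luciferase. Medium contained 1% dialyzed FBS. Compound exposure lasted 16 hr at 37 C and 5% CO2, followed by ONE-Glo luciferase detection.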

[17] = qHTS assay for small molecule antagonists of the retinoid-related orphan receptor gamma (ROR-gamma) signaling pathway - cell viability counter screen (AID 720652; active = well fitted curve in the direction sought with a large enough effect in the repeat runs; an effect the other way counts as inactive or inconclusive;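 also: CHO reporter cells with doxycycline-induced ROR-gamma expression; compound exposure lasted 16 hr before ATP read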); settings: RORgamma reporter cell line viability counter screen; series mostly up to 92.2 µM
Summary of the method: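 Cytotoxicity is quantified via intracellular ATP (CellTiter-Glo luminescence) in doxycycline-induced CHO ROR response element-luciferase reporter cells treated with compound for 16 hr at 37 C, 5% CO2.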

[18] = qHTS assay for small molecule agonists of the antioxidant response element (ARE) signaling pathway measured by Nrf2-dependant transcriptional activity - cell viability counter screen (AID 720653; active = well fitted curve in the direction sought with a large enough effect in the repeat runs; an effect the other way counts as inactive or inconclusive); settings: ARE-bla HepG2 viability, CellTiter-Glo ATP luminescence, 16 h; stronger effect = lower value
Summary of the method: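 Cytotoxicity counter screen: intracellular ATP quantified by CellTiter-Glo luminescence in the same ARE-bla HepG2 plates, after 16 h compound exposure and a 2 h beta-lactamase substrate step.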

[19] = qHTS assay for small molecule activators of the p53 signaling pathway (AID 651743; active = well fitted activation curve with a large enough effect in the signal ratio, not every such curve was filed as active; the % refers to the signal ratio); settings: HCT-116 p53RE-bla, beta-lactamase FRET ratio, 16 h; stronger effect = higher value
Summary of the method: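 Screen for p53 pathway agonists uses stably transfected p53RE-bla HCT-116 cells, 4,000 per well, treated 16 h at 37 C with compounds in DMSO.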

[20] = qHTS assay for small molecule agonists of the antioxidant response element (ARE) signaling pathway (AID 651741; active = well fitted activation curve with a large enough effect in the signal ratio; the % refers to the signal ratio; also: potency is read from the fitted curve at half-maximal effect); settings: HepG2 ARE-bla reporter, beta-lactamase FRET ratio, 16 h; series mostly up to 96 µM
Summary of the method: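 Seeding 2,000 ARE-bla HepG2 cells per well preceded a 5 h incubation at 37 C/5% CO2 and a 16 h compound exposure at 37 C. Beta-lactamase reporter activity was then quantified by fluorescence after 2 h with LiveBLAzer B/G FRET substrate.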

Tumor necrosis factor (Homo sapiens), sequence (P01375 whole entry, looked up): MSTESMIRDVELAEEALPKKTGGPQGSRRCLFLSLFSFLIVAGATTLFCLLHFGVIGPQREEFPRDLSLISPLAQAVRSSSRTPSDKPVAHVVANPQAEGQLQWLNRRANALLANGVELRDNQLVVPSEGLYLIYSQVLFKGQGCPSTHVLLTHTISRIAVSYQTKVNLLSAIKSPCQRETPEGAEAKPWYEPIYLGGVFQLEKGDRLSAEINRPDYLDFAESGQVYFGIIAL
Retinoic acid receptor RXR-alpha (Homo sapiens), sequence (P19793 whole entry, looked up): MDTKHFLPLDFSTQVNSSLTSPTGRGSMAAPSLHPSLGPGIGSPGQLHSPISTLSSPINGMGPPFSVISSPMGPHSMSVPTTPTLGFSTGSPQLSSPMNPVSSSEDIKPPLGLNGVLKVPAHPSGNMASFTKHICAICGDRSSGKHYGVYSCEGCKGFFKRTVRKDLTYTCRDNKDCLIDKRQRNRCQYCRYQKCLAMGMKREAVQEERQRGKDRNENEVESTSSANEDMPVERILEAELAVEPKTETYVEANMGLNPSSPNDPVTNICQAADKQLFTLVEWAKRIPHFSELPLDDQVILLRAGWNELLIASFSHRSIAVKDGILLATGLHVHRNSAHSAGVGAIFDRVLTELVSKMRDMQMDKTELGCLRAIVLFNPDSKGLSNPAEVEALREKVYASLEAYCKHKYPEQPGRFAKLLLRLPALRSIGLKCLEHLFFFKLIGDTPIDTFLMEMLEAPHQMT
Nuclear receptor ROR-gamma (Homo sapiens), sequence (P51449 whole entry, looked up): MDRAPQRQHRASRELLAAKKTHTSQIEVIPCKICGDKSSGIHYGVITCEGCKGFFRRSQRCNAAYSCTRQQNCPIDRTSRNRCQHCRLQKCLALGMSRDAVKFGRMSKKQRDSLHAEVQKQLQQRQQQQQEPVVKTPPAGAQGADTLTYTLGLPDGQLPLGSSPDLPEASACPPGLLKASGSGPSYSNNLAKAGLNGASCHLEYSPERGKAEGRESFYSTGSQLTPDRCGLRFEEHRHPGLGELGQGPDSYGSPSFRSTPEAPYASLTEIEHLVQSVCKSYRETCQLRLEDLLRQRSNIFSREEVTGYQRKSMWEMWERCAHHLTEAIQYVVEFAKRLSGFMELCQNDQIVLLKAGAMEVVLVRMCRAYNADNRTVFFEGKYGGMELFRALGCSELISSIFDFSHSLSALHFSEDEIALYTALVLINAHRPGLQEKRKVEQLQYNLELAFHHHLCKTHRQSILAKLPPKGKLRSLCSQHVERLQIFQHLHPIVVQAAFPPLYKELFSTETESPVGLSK
Thyroid hormone receptor beta (Homo sapiens), sequence (P10828 whole entry, looked up): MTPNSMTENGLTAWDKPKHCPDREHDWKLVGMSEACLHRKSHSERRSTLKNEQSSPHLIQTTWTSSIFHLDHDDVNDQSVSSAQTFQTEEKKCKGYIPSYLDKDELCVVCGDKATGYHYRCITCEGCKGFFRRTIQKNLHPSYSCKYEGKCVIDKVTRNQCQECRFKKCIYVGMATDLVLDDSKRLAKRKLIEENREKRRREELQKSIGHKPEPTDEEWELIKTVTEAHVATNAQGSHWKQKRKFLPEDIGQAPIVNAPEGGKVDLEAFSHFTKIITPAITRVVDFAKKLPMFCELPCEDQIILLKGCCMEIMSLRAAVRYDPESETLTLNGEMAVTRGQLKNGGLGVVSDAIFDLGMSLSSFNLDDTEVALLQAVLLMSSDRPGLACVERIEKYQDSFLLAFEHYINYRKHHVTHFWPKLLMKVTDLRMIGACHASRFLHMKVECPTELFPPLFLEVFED
Voltage-gated inwardly rectifying potassium channel KCNH2 (Homo sapiens), sequence (Q12809 whole entry, looked up): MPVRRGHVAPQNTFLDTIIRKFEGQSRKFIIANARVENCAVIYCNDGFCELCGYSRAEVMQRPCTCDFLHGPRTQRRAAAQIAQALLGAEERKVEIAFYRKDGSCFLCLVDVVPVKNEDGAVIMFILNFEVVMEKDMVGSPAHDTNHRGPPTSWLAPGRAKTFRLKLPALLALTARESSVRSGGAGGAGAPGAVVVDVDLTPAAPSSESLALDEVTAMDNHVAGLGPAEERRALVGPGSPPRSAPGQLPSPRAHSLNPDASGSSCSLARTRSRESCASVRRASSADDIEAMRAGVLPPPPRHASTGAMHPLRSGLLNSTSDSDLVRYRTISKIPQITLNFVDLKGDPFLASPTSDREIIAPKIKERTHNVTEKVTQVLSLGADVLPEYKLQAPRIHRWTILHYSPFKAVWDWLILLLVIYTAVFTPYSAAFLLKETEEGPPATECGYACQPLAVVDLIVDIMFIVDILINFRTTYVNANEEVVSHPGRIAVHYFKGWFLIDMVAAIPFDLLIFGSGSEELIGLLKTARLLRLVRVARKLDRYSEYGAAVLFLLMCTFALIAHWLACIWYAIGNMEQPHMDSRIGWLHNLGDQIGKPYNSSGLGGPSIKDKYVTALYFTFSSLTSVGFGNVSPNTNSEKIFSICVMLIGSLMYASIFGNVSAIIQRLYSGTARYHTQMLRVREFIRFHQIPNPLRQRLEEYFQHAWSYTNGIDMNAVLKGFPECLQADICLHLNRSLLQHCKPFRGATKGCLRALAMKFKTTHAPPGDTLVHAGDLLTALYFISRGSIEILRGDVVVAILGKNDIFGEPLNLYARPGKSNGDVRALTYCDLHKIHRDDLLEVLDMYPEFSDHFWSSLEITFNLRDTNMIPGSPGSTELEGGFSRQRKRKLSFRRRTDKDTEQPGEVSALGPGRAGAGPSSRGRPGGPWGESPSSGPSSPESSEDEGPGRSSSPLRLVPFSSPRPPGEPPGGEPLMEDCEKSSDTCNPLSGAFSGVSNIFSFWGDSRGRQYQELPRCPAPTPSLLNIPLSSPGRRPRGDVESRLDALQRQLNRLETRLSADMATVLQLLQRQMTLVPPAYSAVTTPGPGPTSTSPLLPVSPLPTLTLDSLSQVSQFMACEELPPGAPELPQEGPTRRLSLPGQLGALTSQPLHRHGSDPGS
Peroxisome proliferator-activated receptor alpha (Homo sapiens), sequence (Q07869 whole entry, looked up): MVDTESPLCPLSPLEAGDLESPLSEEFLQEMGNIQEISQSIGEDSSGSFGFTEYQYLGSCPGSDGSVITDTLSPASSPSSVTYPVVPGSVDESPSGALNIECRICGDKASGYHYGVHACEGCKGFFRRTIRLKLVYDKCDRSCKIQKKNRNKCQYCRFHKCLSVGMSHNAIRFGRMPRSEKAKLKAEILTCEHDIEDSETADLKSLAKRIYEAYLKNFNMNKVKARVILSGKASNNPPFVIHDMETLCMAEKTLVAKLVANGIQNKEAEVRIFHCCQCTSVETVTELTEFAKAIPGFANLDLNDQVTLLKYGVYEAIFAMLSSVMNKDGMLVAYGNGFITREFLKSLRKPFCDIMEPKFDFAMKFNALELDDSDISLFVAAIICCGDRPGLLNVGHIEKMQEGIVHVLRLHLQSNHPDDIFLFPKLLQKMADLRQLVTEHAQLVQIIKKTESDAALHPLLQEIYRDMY

Structure (SMILES)	max response [1] [%]	outcome [2]	outcome [3]	max response [4] [%]	max response [5]	activity change % (negative = inhibition) [6]	Potency [7]	activation [8]	Potency [9]	Potency [10]	Potency [11]	Potency [12]	activation [13]	max response [14]	Potency [15]	outcome [16]	Potency [17]	max response [18]	activation [19]	Potency [20]
OC/C(Br)=C(\Br)CO	-4.05	inactive	inactive	-2.68	-0.311% (inactive)	-11.8% (inactive)	inactive	0.22% (inactive)	inactive	inactive	inactive	inactive	-1.6% (inactive)	-6.37% (inactive)	inactive	inactive	inactive	1.49% (inactive)		
Oc1c(Cl)ccc(Cl)c1Cl	2.14	inactive	inactive	1.62	17.5% (inactive)	13.7% (inactive)	inactive				inactive	inactive		6.63% (inactive)		inactive	inactive		1.05% (inactive)	
C=CCCCCCC	-14	inactive	inactive	0.804	-6.3% (inactive)	-3.79% (inactive)	inactive			inactive	inactive		0.992% (inactive)	-3.21% (inactive)	inactive	inactive	inactive	-7.1% (inactive)	-2.89% (inactive)	
CCCCCCC(=O)O	-3.5	inactive	inactive	-1.09	7.92% (inactive)	-7.74% (inactive)	inactive		inactive	inactive	inactive		0.903% (inactive)		inactive	inactive	inactive	-2.08% (inactive)	-5.16% (inactive)	
CC/C=C1/OC(=O)c2ccccc21	0.089	inactive	inactive	-8.24	8.95% (inactive)	10.4% (inactive)		-0.0092% (inactive)	inactive	inactive	inactive		0.751% (inactive)	-2.48% (inactive)	inactive	inactive	inactive	4.48% (inactive)	-1.64% (inactive)	inactive
Cc1cc(C2(c3cc(C)c(O)cc3C)OS(=O)(=O)c3ccccc32)c(C)cc1O	-3.17	inactive	inactive	-12.4	0.408% (inactive)	-15% (inactive)	inactive		inactive					-10.4% (inactive)	inactive	inactive	inactive	-15.6% (inactive)	-5.82% (inactive)	
BrC/C=C/CBr	2.54	inactive	inactive	-0.458	-9.94% (inactive)	15.3% (inactive)		0.2% (inactive)	inactive	inactive	inactive	inactive	0.145% (inactive)	3.19% (inactive)	inactive	inactive	inactive	-9.49% (inactive)	0.265% (inactive)	42.2 µM (active)
Cc1cccc(C(=O)O)c1	-7.73	inactive	inactive	-2.27	12.5% (inactive)	2.36% (inactive)		0.0626% (inactive)	inactive	inactive	inactive			-3.59% (inactive)	inactive	inactive	inactive	-0.706% (inactive)	-0.475% (inactive)	inactive
C=Cc1ccccc1C=C	-7.36	inactive	inactive	-3.83	-4.16% (inactive)	-4.38% (inactive)	inactive			inactive	inactive	inactive	-0.496% (inactive)	-1.6% (inactive)	inactive	inactive	inactive	4.89% (inactive)	-1.45% (inactive)	
CCCCC=O	-7.77	inactive	inactive	-1.56	-1.19% (inactive)	-3.59% (inactive)	inactive	0.166% (inactive)	inactive	inactive	inactive	inactive		-1.36% (inactive)	inactive	inactive	inactive	-1.82% (inactive)		
CC(=O)c1ccc([N+](=O)[O-])cc1	-7.91	inactive	inactive	4.7	1.74% (inactive)	-0.995% (inactive)	inactive	0.321% (inactive)	inactive	inactive	inactive		0.202% (inactive)	-2.88% (inactive)		inactive	inactive	19% (inactive)		
Clc1ccccn1	-14.3	inactive	inactive	-9.05	21.3% (inactive)	-6.15% (inactive)		-1% (inactive)	inactive	inactive	inactive			-1.35% (inactive)	inactive	inactive	inactive	-1.74% (inactive)	-3.75% (inactive)	inactive
CNc1ccc([N+](=O)[O-])cc1	3.4	inactive	inactive	8.47	0.864% (inactive)	2.18% (inactive)	inactive	-1.5% (inactive)		inactive	inactive		1.91% (inactive)	-2.03% (inactive)	inactive	inactive		5.65% (inactive)		
